Test results as given in the supplement of paper PMC6992640.
± gives the standard deviation of the averaged measurements.

Columns and labels:
Assay in all cases: cell viability (% of vehicle); higher = less cytotoxic
Conditions in all cases: 10 µM; 72 h
[1] = test system: HCI01 (cells of a triple-negative basal-like breast cancer xenograft)
[2] = test system: HCI03 (cells of an ER-positive luminal breast cancer xenograft)
[3] = test system: HCI09 (cells of a triple-negative luminal androgen receptor type breast cancer xenograft)
[4] = test system: HCI11 (cells of an ER-positive luminal breast cancer xenograft)
[5] = test system: HCI13 (cells of an ER-positive luminal breast cancer xenograft)
[6] = test system: HCI16 (cells of a triple-negative basal-like breast cancer xenograft)
[7] = test system: UCD52 (cells of a triple-negative basal-like breast cancer xenograft)
[8] = test system: WHIM2 (cells of a triple-negative basal-like breast cancer xenograft)
[9] = test system: WHIM30 (cells of a triple-negative basal-like breast cancer xenograft)
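Also: PDX cells carrying CMV promoter-driven luciferase, viability read as total photon flux per second by IVIS imaging following D-luciferin, vehicle control 0.1% DMSO.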

Structure (SMILES): NC(=O)c1ncn(C2OC(CO)C(O)C2O)c1O (stereo not given) [Mizoribine]
- cell viability [1]: 82.4 ± 3.9
- cell viability [2]: 89.4
- cell viability [3]: 93.1 ± 30
- cell viability [4]: 88.8
- cell viability [5]: 90.05 ± 0.16
- cell viability [6]: 87.7
- cell viability [7]: 88.5 ± 5
- cell viability [8]: 97 ± 11
- cell viability [9]: 84.4 ± 3.9

Structure (SMILES): CC(=O)Oc1cc2c(s1)CCN(C(C(=O)C1CC1)c1ccccc1F)C2 (stereo not given) [Prasugrel]
- cell viability [1]: 76.6 ± 67
- cell viability [2]: 164
- cell viability [3]: 114 ± 4.9
- cell viability [4]: 120
- cell viability [5]: 81.6 ± 18
- cell viability [6]: 122
- cell viability [7]: 113 ± 20
- cell viability [8]: 102 ± 28
- cell viability [9]: 112 ± 16

Structure (SMILES): COc1cc(C(C)=O)ccc1OCCCN1CCC(c2noc3cc(F)ccc23)CC1 [Iloperidone]
- cell viability [1]: 153 ± 25
- cell viability [2]: 101
- cell viability [3]: 117 ± 19
- cell viability [4]: 103
- cell viability [5]: 121 ± 14
- cell viability [6]: 172
- cell viability [7]: 88.2 ± 1.8
- cell viability [8]: 106 ± 6
- cell viability [9]: 122.82 ± 0.035

Structure (SMILES): CC(C)CN(CC(O)C(Cc1ccccc1)NC(=O)OC1CCOC1)S(=O)(=O)c1ccc(N)cc1 (stereo not given) [Amprenavir (agenerase)]
- cell viability [1]: 96.3 ± 11
- cell viability [2]: 99.1
- cell viability [3]: 85.6 ± 4.6
- cell viability [4]: 104
- cell viability [5]: 103 ± 7.5
- cell viability [6]: 115
- cell viability [7]: 56.8 ± 3.1
- cell viability [8]: 78.8 ± 8.7
- cell viability [9]: 112 ± 25

Structure (SMILES): Nc1ncnc2c1ncn2C1OC(CO)C(O)C1O (stereo not given) [Vidarabine]
- cell viability [1]: 64.8 ± 36
- cell viability [2]: 136
- cell viability [3]: 90.1 ± 5.1
- cell viability [4]: 86.9
- cell viability [5]: 106 ± 6.1
- cell viability [6]: 96.1
- cell viability [7]: 80.5 ± 2.9
- cell viability [8]: 105 ± 19
- cell viability [9]: 153 ± 7.4

Structure (SMILES): CC(=O)O[C@H]1C[C@@]2(C)[C@@H](C[C@@H](O)[C@H]3[C@@]4(C)CC[C@@H](O)[C@@H](C)[C@@H]4CC[C@@]32C)/C1=C(\CCC=C(C)C)C(=O)[O-].[Na+] [Fusidic Acid (sodium salt)]
- cell viability [1]: 97.1 ± 30
- cell viability [2]: 116
- cell viability [3]: 112 ± 21
- cell viability [4]: 81.6
- cell viability [5]: 129 ± 2.5
- cell viability [6]: 121
- cell viability [7]: 111 ± 3.2
- cell viability [8]: 88.3 ± 15
- cell viability [9]: 149 ± 19

Structure (SMILES): COc1ccc2c(c1)c(CC(=O)OCC(=O)O)c(C)n2C(=O)c1ccc(Cl)cc1 [Acemetacin]
- cell viability [1]: 108 ± 3.5
- cell viability [2]: 113
- cell viability [3]: 97.6 ± 29
- cell viability [4]: 97.4
- cell viability [5]: 111 ± 9
- cell viability [6]: 106
- cell viability [7]: 78.2 ± 5
- cell viability [8]: 86.9 ± 22
- cell viability [9]: 76.6 ± 11

Structure (SMILES): CCCCOc1cc(C(=O)OCCN(CC)CC)ccc1N.Cl [Oxybuprocaine HCl]
- cell viability [1]: 162 ± 33
- cell viability [2]: 99.6
- cell viability [3]: 83.9 ± 11
- cell viability [4]: 88.8
- cell viability [5]: 95.5 ± 34
- cell viability [6]: 149
- cell viability [7]: 90 ± 31
- cell viability [8]: 126 ± 24
- cell viability [9]: 189 ± 3.2

Structure (SMILES): COc1cc(NC(C)CCCN)c2ncccc2c1.O=P(O)(O)O.O=P(O)(O)O (stereo not given) [Primaquine Diphosphate]
- cell viability [1]: 56.3 ± 9.8
- cell viability [2]: 95.2
- cell viability [3]: 29.3 ± 9.9
- cell viability [4]: 49
- cell viability [5]: 68.2 ± 11
- cell viability [6]: 116
- cell viability [7]: 75.7 ± 10
- cell viability [8]: 70.5 ± 11
- cell viability [9]: 112 ± 1.8

Structure (SMILES): Cc1cnc(C(=O)O)c[n+]1[O-] [Acipimox]
- cell viability [1]: 76.1 ± 45
- cell viability [2]: 159
- cell viability [3]: 98.5 ± 17
- cell viability [4]: 78.9
- cell viability [5]: 90.4 ± 3.8
- cell viability [6]: 103
- cell viability [7]: 79.6 ± 5.9
- cell viability [8]: 108 ± 1.4

Structure (SMILES): CC1(O)CC(c2nc(-c3ccc4ccc(-c5ccccc5)nc4c3)c3c(N)nccn23)C1 (stereo not given) [Linsitinib]
- cell viability [1]: 112 ± 1.2
- cell viability [2]: 109
- cell viability [3]: 73.3 ± 39
- cell viability [4]: 76.3
- cell viability [5]: 38.6 ± 4
- cell viability [6]: 127
- cell viability [7]: 71.6 ± 2.8
- cell viability [8]: 102 ± 11
- cell viability [9]: 126 ± 12

Structure (SMILES): CC(NC(=O)Cc1cc(F)cc(F)c1)C(=O)NC(C(=O)OC(C)(C)C)c1ccccc1 (stereo not given)
- cell viability [1]: 111 ± 14
- cell viability [2]: 115
- cell viability [3]: 64.1 ± 6.3
- cell viability [4]: 104
- cell viability [5]: 116 ± 9.7
- cell viability [6]: 130
- cell viability [7]: 60.1 ± 2.1
- cell viability [8]: 74.18 ± 0.26
- cell viability [9]: 123 ± 25

Structure (SMILES): CCCCNc1ccc(C(=O)OCCN(C)C)cc1.Cl [Tetracaine HCl]
- cell viability [1]: 130 ± 19
- cell viability [2]: 134
- cell viability [3]: 105 ± 25
- cell viability [4]: 121
- cell viability [5]: 122 ± 19
- cell viability [6]: 99
- cell viability [7]: 90.7 ± 13
- cell viability [8]: 92.2 ± 17
- cell viability [9]: 103.43 ± 0.084

Structure (SMILES): CCCNC(=O)NS(=O)(=O)c1ccc(Cl)cc1 [Chlorpropamide]
- cell viability [1]: 121 ± 28
- cell viability [2]: 113
- cell viability [3]: 73.9 ± 18
- cell viability [4]: 82.9
- cell viability [5]: 81.8 ± 25
- cell viability [6]: 105
- cell viability [7]: 92.5 ± 5.9
- cell viability [8]: 99.5 ± 14
- cell viability [9]: 104 ± 4.6

Structure (SMILES): CC1=C(CC(=O)O)c2cc(F)ccc2C1=Cc1ccc(S(C)=O)cc1 (stereo not given) [Sulindac]
- cell viability [1]: 92.1 ± 23
- cell viability [2]: 89.2
- cell viability [3]: 81.5 ± 4.2
- cell viability [4]: 76.2
- cell viability [5]: 108 ± 0.55
- cell viability [6]: 119
- cell viability [7]: 97.3 ± 3.1
- cell viability [8]: 88.7 ± 6.6
- cell viability [9]: 104 ± 13

Structure (SMILES): OCCOc1ccc(C(=C(CCCl)c2ccccc2)c2ccccc2)cc1 [Ospemifene]
- cell viability [1]: 117 ± 33
- cell viability [2]: 139
- cell viability [3]: 99.6 ± 30
- cell viability [4]: 106
- cell viability [5]: 91 ± 2.3
- cell viability [6]: 146
- cell viability [7]: 86.3 ± 1.5
- cell viability [8]: 78.5 ± 5.9
- cell viability [9]: 148 ± 10

Structure (SMILES): O=S(=O)([O-])CCSSCCS(=O)(=O)[O-].[Na+].[Na+] [Dimesna]
- cell viability [1]: 111 ± 23
- cell viability [2]: 150
- cell viability [3]: 97 ± 6.5
- cell viability [4]: 103
- cell viability [5]: 122 ± 15
- cell viability [6]: 124
- cell viability [7]: 111 ± 8.6
- cell viability [8]: 128 ± 9.9
- cell viability [9]: 125 ± 12

Structure (SMILES): COc1cc(Cc2cnc(N)nc2N)cc(OC)c1OC [Trimethoprim]
- cell viability [1]: 78.3 ± 37
- cell viability [2]: 144
- cell viability [3]: 91.1 ± 7.9
- cell viability [4]: 93
- cell viability [5]: 117 ± 22
- cell viability [6]: 120
- cell viability [7]: 95.4 ± 7.4
- cell viability [8]: 118 ± 7.3

Structure (SMILES): CC(=O)[C@@]1(O)CC[C@H]2[C@@H]3CCC4=CC(=O)CCC4=C3[C@@H](c3ccc(N(C)C)cc3)C[C@@]21C [Ulipristal]
- cell viability [1]: 70.8 ± 48
- cell viability [2]: 147
- cell viability [3]: 36.6 ± 13
- cell viability [4]: 82.9
- cell viability [5]: 113 ± 3.3
- cell viability [6]: 118
- cell viability [7]: 93.5 ± 11
- cell viability [8]: 87.8 ± 10
- cell viability [9]: 142 ± 1.3

Structure (SMILES): CCOC(=O)C1=C(C)NC(C)=C(C(=O)OC)C1c1cccc([N+](=O)[O-])c1 (stereo not given) [Nitrendipine]
- cell viability [1]: 111 ± 10
- cell viability [2]: 123
- cell viability [3]: 93.6 ± 17
- cell viability [4]: 112
- cell viability [5]: 104 ± 0.32
- cell viability [6]: 90.2
- cell viability [7]: 80.15 ± 0.7
- cell viability [8]: 95.6 ± 22
- cell viability [9]: 97.2 ± 5.3

Structure (SMILES): CCOC(=O)n1ccn(C)c1=S [Carbimazole]
- cell viability [1]: 90.9 ± 7.9
- cell viability [2]: 145
- cell viability [3]: 95 ± 11
- cell viability [4]: 93.4
- cell viability [5]: 66.4 ± 18
- cell viability [6]: 101
- cell viability [7]: 95.5 ± 7.5
- cell viability [8]: 104 ± 30
- cell viability [9]: 135 ± 11

Structure (SMILES): CCCC(=O)OCOC(=O)C1=C(C)NC(C)=C(C(=O)OC)C1c1cccc(Cl)c1Cl (stereo not given) [Clevidipine Butyrate]
- cell viability [1]: 106.5 ± 0.58
- cell viability [2]: 126
- cell viability [3]: 104 ± 19
- cell viability [4]: 112
- cell viability [5]: 105 ± 6.6
- cell viability [6]: 88.1
- cell viability [7]: 92.2 ± 1.5
- cell viability [8]: 100 ± 6.3
- cell viability [9]: 91 ± 2.4

Structure (SMILES): O=c1[nH]c(=O)n(C2CC(O)C(CO)O2)cc1C(F)(F)F (stereo not given) [Triflurdine (Viroptic)]
- cell viability [1]: 123 ± 1.4
- cell viability [2]: 132
- cell viability [3]: 137 ± 70
- cell viability [4]: 111
- cell viability [5]: 147 ± 24
- cell viability [6]: 97.1
- cell viability [7]: 116 ± 1.5
- cell viability [8]: 87.8 ± 36
- cell viability [9]: 132 ± 15

Structure (SMILES): NC(=O)N1c2ccccc2CC(=O)c2ccccc21 [Oxcarbazepine]
- cell viability [1]: 91.5 ± 16
- cell viability [2]: 133
- cell viability [3]: 107 ± 16
- cell viability [4]: 98.9
- cell viability [5]: 104 ± 15
- cell viability [6]: 124
- cell viability [7]: 99.59 ± 0.42
- cell viability [8]: 91.2 ± 2.1
- cell viability [9]: 159 ± 3.8

Structure (SMILES): Cc1nc2n(c(=O)c1CCN1CCC(c3noc4cc(F)ccc34)CC1)CCCC2 [Risperidone]
- cell viability [1]: 133 ± 7.9
- cell viability [2]: 82.8
- cell viability [3]: 107 ± 61
- cell viability [4]: 105
- cell viability [5]: 118 ± 38
- cell viability [6]: 107
- cell viability [7]: 83.8 ± 11
- cell viability [8]: 86 ± 25
- cell viability [9]: 128 ± 15

Structure (SMILES): C=CC1=C(C(=O)O)N2C(=O)C(NC(=O)C(=NO)c3csc(N)n3)C2SC1 (stereo not given) [Cefdinir]
- cell viability [1]: 96.2 ± 11
- cell viability [2]: 138
- cell viability [3]: 107 ± 6.3
- cell viability [4]: 120
- cell viability [5]: 130 ± 4.8
- cell viability [6]: 121
- cell viability [7]: 96.6 ± 12
- cell viability [8]: 98.1 ± 22
- cell viability [9]: 114 ± 8

Structure (SMILES): COc1c2ccoc2cc2oc(=O)ccc12 [5-Methoxypsoralen]
- cell viability [1]: 103 ± 24
- cell viability [2]: 142
- cell viability [3]: 93.1 ± 13
- cell viability [4]: 93.8
- cell viability [5]: 121 ± 3.1
- cell viability [6]: 109
- cell viability [7]: 85.2 ± 13
- cell viability [8]: 103 ± 3.7
- cell viability [9]: 93 ± 3.1

Structure (SMILES): Cn1nnc2c(C(N)=O)ncn2c1=O [Temozolomide]
- cell viability [1]: 136 ± 12
- cell viability [2]: 125
- cell viability [3]: 105 ± 15
- cell viability [4]: 111
- cell viability [5]: 122 ± 17
- cell viability [6]: 136
- cell viability [7]: 97.8 ± 28
- cell viability [8]: 117 ± 5.3
- cell viability [9]: 107 ± 16
